Drawing on PubChem BioAssay, this text covers inhibition and growth inhibition for 40 molecules.

A number with no mark means an inactive call. Activity calls are given as the source filed them. No rule for the calls is given here.

What is called inhibition is the relative decrease from the control value, in per cent.

L-lactate dehydrogenase (Plasmodium falciparum (isolate CDC / Honduras)), sequence (Q27743 whole entry, looked up): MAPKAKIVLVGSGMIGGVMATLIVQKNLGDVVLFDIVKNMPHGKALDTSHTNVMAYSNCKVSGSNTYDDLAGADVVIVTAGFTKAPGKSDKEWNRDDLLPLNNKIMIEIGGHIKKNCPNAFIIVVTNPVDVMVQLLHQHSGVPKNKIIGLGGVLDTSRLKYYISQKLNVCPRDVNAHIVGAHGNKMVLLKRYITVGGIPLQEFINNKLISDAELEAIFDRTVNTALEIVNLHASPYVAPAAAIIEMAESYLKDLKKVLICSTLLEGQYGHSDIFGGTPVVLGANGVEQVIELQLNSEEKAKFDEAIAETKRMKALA

The first test addresses L-lactate dehydrogenase (Plasmodium falciparum (isolate CDC / Honduras)) (UniProt Q27743). Kind of test: PfLDH activity inhibition – cell lysate, 3D7 strain, counter-screen for P. falciparum growth inhibition project (AID 2304).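 Also: 0% = vehicle and 100% = reference inhibitor.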 The conditions noted are these: P. falciparum 3D7 crude extract, LDH APAD/NBT absorbance; at 2 µM; active compounds read high.
Consider `CN(C)CCc1coc2ccc(C(=O)Nc3ccc(-c4ccc(O)cc4)cc3)cc12`, for which the inhibition is -3%.

Regarding `CCOc1cc2c(cc1OCC)C(c1ccc(O)c(Cl)c1)NCC2` (stereo not given), the inhibition was 4%.

Take `CN1CCN(CCCN(Cc2ccc(-c3cccc(CNC4CCCC4)c3)cc2)C(=O)/C=C/c2ccccc2)CC1`: the inhibition is 4%.

For the molecule `Cc1cc(Nc2ccc(Cl)cc2)n2nc(C(F)(F)F)nc2n1`, the inhibition was -1%.

Regarding `CCNc1cc(C(=O)N[C@@H](Cc2ccccc2)[C@H](O)CNCC(C)C)cc(N2CCCC2=O)c1`, the inhibition is 3%.

For `COc1ccc(C(=O)N[C@@H](CC(C)C)C(=O)N[C@H](/C=N/NC(=O)c2ccccc2)CCc2ccccc2)cc1OCCN1CCOCC1`, the inhibition was 1%.

Turning to `Cc1cc(N[C@@H](Cc2ccccc2)C(=O)NCCCOC(C)C)nc(NCC2CCCCC2)n1`, the inhibition was -4%.

With `Cc1nnsc1C(=O)Nc1cccc(-c2ccc(-c3nc4ccc(C(F)(F)F)cc4[nH]3)cc2)c1`, the inhibition is 3%.

Turning to `CC1(C)N=C(N)N=C(N)N1OCCc1cccc2ccccc12`, the inhibition was -2%.

In the case of `Cc1ccc(Cn2ncc(N3CCNCC3)c(Cl)c2=O)cc1NC(=O)Nc1ccc(-c2ccccc2)cc1`, the inhibition was 6%.

`Cc1cc(-c2ccc3c(c2)CCN(CCC2CCC(NC(=O)/C=C/c4ccc(F)cc4)CC2)CC3)on1` (stereo not given): the inhibition was -4%.

Consider `COc1cc(OCCCN(C)Cc2ccc(OC)c(OC)c2)ccc1NC(=O)c1cccc2c(=O)c3cccc(F)c3[nH]c12`, for which the inhibition was -5%.

`O=C(Nc1cccc(CN2CCN(C(=O)c3ccccc3)CC2)c1)c1ccco1`: the inhibition was -2%.

Regarding `COc1ccc2c(NN=Cc3ccccc3[N+](=O)[O-])cc(C)nc2c1`, the inhibition is -4%.

As for `Cc1nc(-c2ccc(C#N)cc2)sc1C(=O)NCCCCN1CCC(c2ccc3c(c2OCCO)CCCC3)CC1`, the inhibition was 6%.

Consider `Cc1nc2nc(N)nc(N)c2c(C)c1Cc1ccccc1Br`, for which the inhibition is 1%.

In the case of `COC(=O)c1cccc(CNCc2cccc(-c3cccc(-c4nc5ccc(C(F)(F)F)cc5[nH]4)c3)c2)c1`, the inhibition is 6%.

With `CC(C)(C)CCN1CCC(CNC(=O)c2cc(-c3cccc(Cl)c3)cs2)C1` (stereo not given), the inhibition was 3%.

On to `CC(C)(C)c1ccc(S(=O)(=O)Nc2ccccc2N2CCOCC2)cc1`, for which the inhibition is 1%.

In the case of `CC(Cc1ccc(NC(=O)c2ccc(NCCc3ccccc3)cc2)cc1)NCCc1cccc(Cl)c1` (stereo not given), the inhibition is 4%.

Regarding `O=C(Nc1ccccc1Oc1ccccc1)NC1CCN(c2ccnc3cc(Cl)ccc23)C1` (stereo not given), the inhibition is 0%.

With `C#C[C@H]1O[C@@H](n2cnc3c(Nc4cc(Br)cc(C(F)(F)F)c4)ncnc32)[C@H](O)[C@@H]1O`, the inhibition was 4%.

In the case of `Oc1ccc(CCNc2nc(NCc3ccccc3-c3ccc(C(F)(F)F)cc3)nc(N3CCNCC3)n2)cc1`, the inhibition was 8%.

As to `CCN(CCO)Cc1ccc(-c2ccc(NS(=O)(=O)c3cccc4cccnc34)cc2)cc1`, the inhibition was 2%.

For the molecule `O=C(Nc1cccc(OC2CCN(Cc3ccccc3)CC2)c1)c1ccc([N+](=O)[O-])cc1`, the inhibition is 3%.

As for `O=C(Nc1ccc(-c2csc(-c3nc4ccccc4[nH]3)c2)cc1)Nc1ccsc1`, the inhibition was -1%.

Turning to `CN(C)CCOC(=O)C1(O)CCC2CC1C2(C)C` (stereo not given), the inhibition was -9%.

Take `CCN(CC)CCNc1ccnc2[nH]c3ccc(I)cc3c12`: the inhibition was -1%.

Consider `C(=NNc1cc(-c2ccccc2)nc2ccccc12)c1cccnc1`, for which the inhibition is -1%.

Turning to `COc1ccc2nc(-c3cc(-c4ccc(NC(=O)CN5CCOCC5)cc4)cnc3N)[nH]c2c1`, the inhibition is -4%.

In the case of `Cc1cccc(C(=O)N2CCN(Cc3cccc(NC(=O)c4cccs4)c3)CC2)c1`, the inhibition was 0%.

For `Cn1ncc2c3c(CCN4CCC(NCc5cc6c(cn5)OCC6)CC4)c(Cl)cnc3ccc21`, the inhibition was 2%.

For the molecule `COc1ccc(CNc2ncc(-c3ccsc3)c(-c3nccs3)n2)cc1OC`, the inhibition was -1%.

Turning to `CCCC(=O)Nc1ccc(OCCN(Cc2ccccc2OC(F)(F)F)c2ccc(C(F)(F)F)c(C#N)c2)cc1`, the inhibition was -1%.

Take `CC(=O)Nc1cccc(C(=O)Nc2cccc(-c3ccc(-c4nc5c(C)cccc5[nH]4)cc3)c2)c1`: the inhibition is -1%.

Turning to `Cc1cc(OCCCN2CCC(NS(=O)(=O)c3cc(Br)c(Cl)s3)CC2)c2ccccc2n1`, the inhibition was 3%.

Consider `Cc1ccccc1OCC(=O)Nc1ccc(-c2nc3cc4ccccc4cc3[nH]2)cc1`, for which the inhibition was 2%.

As to `CCc1c(C)nc(-n2nc(C)cc2NC(=O)C(CC)c2ccccc2)[nH]c1=O` (stereo not given), the inhibition is -1%.

Take `CC(C)Cn1c2ccccc2c2nc3nc(N)nc(N)c3nc21`: the inhibition was -3%.

On to `O=C(NC1CCN(Cc2ccc(Cl)cc2)CC1)c1cn(-c2ccccc2)nc1-c1cccnc1`, for which the inhibition is -2%.

Test system in a further test: not listed separately
Kind of test: inhibition of 3D7 malaria parasite growth – strain 3D7 (AID 2306).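 Also: 0% = DMSO wells and 100% = chloroquine plus artemisinin control wells.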 As to conditions: P. falciparum 3D7 erythrocytic growth, LDH absorbance, 72 h; at 2 µM; active compounds read high.
Consider `CN(C)CCc1coc2ccc(C(=O)Nc3ccc(-c4ccc(O)cc4)cc3)cc12`, for which the growth inhibition was 101% (active).

For `CCOc1cc2c(cc1OCC)C(c1ccc(O)c(Cl)c1)NCC2` (stereo not given), the growth inhibition is 98% (active).

Consider `CN1CCN(CCCN(Cc2ccc(-c3cccc(CNC4CCCC4)c3)cc2)C(=O)/C=C/c2ccccc2)CC1`, for which the growth inhibition is 100% (active).

As for `Cc1cc(Nc2ccc(Cl)cc2)n2nc(C(F)(F)F)nc2n1`, the growth inhibition is 97% (active).

On to `CCNc1cc(C(=O)N[C@@H](Cc2ccccc2)[C@H](O)CNCC(C)C)cc(N2CCCC2=O)c1`, for which the growth inhibition was 98% (active).

For `COc1ccc(C(=O)N[C@@H](CC(C)C)C(=O)N[C@H](/C=N/NC(=O)c2ccccc2)CCc2ccccc2)cc1OCCN1CCOCC1`, the growth inhibition is 96% (active).

Consider `Cc1cc(N[C@@H](Cc2ccccc2)C(=O)NCCCOC(C)C)nc(NCC2CCCCC2)n1`, for which the growth inhibition was 94% (active).

With `Cc1nnsc1C(=O)Nc1cccc(-c2ccc(-c3nc4ccc(C(F)(F)F)cc4[nH]3)cc2)c1`, the growth inhibition was 99% (active).

In the case of `CC1(C)N=C(N)N=C(N)N1OCCc1cccc2ccccc12`, the growth inhibition was 95% (active).

With `Cc1ccc(Cn2ncc(N3CCNCC3)c(Cl)c2=O)cc1NC(=O)Nc1ccc(-c2ccccc2)cc1`, the growth inhibition was 90% (active).

In the case of `Cc1cc(-c2ccc3c(c2)CCN(CCC2CCC(NC(=O)/C=C/c4ccc(F)cc4)CC2)CC3)on1` (stereo not given), the growth inhibition is 98% (active).

On to `COc1cc(OCCCN(C)Cc2ccc(OC)c(OC)c2)ccc1NC(=O)c1cccc2c(=O)c3cccc(F)c3[nH]c12`, for which the growth inhibition was 94% (active).

On to `O=C(Nc1cccc(CN2CCN(C(=O)c3ccccc3)CC2)c1)c1ccco1`, for which the growth inhibition was 95% (active).

`COc1ccc2c(NN=Cc3ccccc3[N+](=O)[O-])cc(C)nc2c1`: the growth inhibition was 101% (active).

In the case of `Cc1nc(-c2ccc(C#N)cc2)sc1C(=O)NCCCCN1CCC(c2ccc3c(c2OCCO)CCCC3)CC1`, the growth inhibition was 99% (active).

For `Cc1nc2nc(N)nc(N)c2c(C)c1Cc1ccccc1Br`, the growth inhibition is 92% (active).

Take `COC(=O)c1cccc(CNCc2cccc(-c3cccc(-c4nc5ccc(C(F)(F)F)cc5[nH]4)c3)c2)c1`: the growth inhibition is 102% (active).

On to `CC(C)(C)CCN1CCC(CNC(=O)c2cc(-c3cccc(Cl)c3)cs2)C1` (stereo not given), for which the growth inhibition was 99% (active).

Regarding `CC(C)(C)c1ccc(S(=O)(=O)Nc2ccccc2N2CCOCC2)cc1`, the growth inhibition is 90% (active).

For `CC(Cc1ccc(NC(=O)c2ccc(NCCc3ccccc3)cc2)cc1)NCCc1cccc(Cl)c1` (stereo not given), the growth inhibition is 92% (active).

As to `O=C(Nc1ccccc1Oc1ccccc1)NC1CCN(c2ccnc3cc(Cl)ccc23)C1` (stereo not given), the growth inhibition is 99% (active).

Turning to `C#C[C@H]1O[C@@H](n2cnc3c(Nc4cc(Br)cc(C(F)(F)F)c4)ncnc32)[C@H](O)[C@@H]1O`, the growth inhibition was 94% (active).

With `Oc1ccc(CCNc2nc(NCc3ccccc3-c3ccc(C(F)(F)F)cc3)nc(N3CCNCC3)n2)cc1`, the growth inhibition is 97% (active).

`CCN(CCO)Cc1ccc(-c2ccc(NS(=O)(=O)c3cccc4cccnc34)cc2)cc1`: the growth inhibition is 92% (active).

On to `O=C(Nc1cccc(OC2CCN(Cc3ccccc3)CC2)c1)c1ccc([N+](=O)[O-])cc1`, for which the growth inhibition was 100% (active).

For `O=C(Nc1ccc(-c2csc(-c3nc4ccccc4[nH]3)c2)cc1)Nc1ccsc1`, the growth inhibition was 101% (active).

`CN(C)CCOC(=O)C1(O)CCC2CC1C2(C)C` (stereo not given): the growth inhibition was 95% (active).

On to `CCN(CC)CCNc1ccnc2[nH]c3ccc(I)cc3c12`, for which the growth inhibition was 100% (active).

`C(=NNc1cc(-c2ccccc2)nc2ccccc12)c1cccnc1`: the growth inhibition was 87% (active).

As for `COc1ccc2nc(-c3cc(-c4ccc(NC(=O)CN5CCOCC5)cc4)cnc3N)[nH]c2c1`, the growth inhibition was 100% (active).

Regarding `Cc1cccc(C(=O)N2CCN(Cc3cccc(NC(=O)c4cccs4)c3)CC2)c1`, the growth inhibition was 95% (active).

With `Cn1ncc2c3c(CCN4CCC(NCc5cc6c(cn5)OCC6)CC4)c(Cl)cnc3ccc21`, the growth inhibition was 94% (active).

In the case of `COc1ccc(CNc2ncc(-c3ccsc3)c(-c3nccs3)n2)cc1OC`, the growth inhibition was 86% (active).

As to `CCCC(=O)Nc1ccc(OCCN(Cc2ccccc2OC(F)(F)F)c2ccc(C(F)(F)F)c(C#N)c2)cc1`, the growth inhibition was 85% (active).

`CC(=O)Nc1cccc(C(=O)Nc2cccc(-c3ccc(-c4nc5c(C)cccc5[nH]4)cc3)c2)c1`: the growth inhibition was 95% (active).

On to `Cc1cc(OCCCN2CCC(NS(=O)(=O)c3cc(Br)c(Cl)s3)CC2)c2ccccc2n1`, for which the growth inhibition is 95% (active).

Turning to `Cc1ccccc1OCC(=O)Nc1ccc(-c2nc3cc4ccccc4cc3[nH]2)cc1`, the growth inhibition was 102% (active).

In the case of `CCc1c(C)nc(-n2nc(C)cc2NC(=O)C(CC)c2ccccc2)[nH]c1=O` (stereo not given), the growth inhibition was 97% (active).

For the molecule `CC(C)Cn1c2ccccc2c2nc3nc(N)nc(N)c3nc21`, the growth inhibition is 93% (active).

Take `O=C(NC1CCN(Cc2ccc(Cl)cc2)CC1)c1cn(-c2ccccc2)nc1-c1cccnc1`: the growth inhibition was 93% (active).
